Measurements published in PubChem BioAssay (EPA / NIEHS).
“And” between values parts separate entries of the source, which are not always exact repeats. Identical values can stand only once. Records with an inconclusive call do not appear. A structure can be active in one record and inactive in another. The source made the active and inactive calls. How the source made its calls, unless noted: active means hit-call score of the fitted dose curve at least 0.9, where 1 is the maximum; inconclusive means response in the unintended direction; inactive means score below 0.9.

What was measured:
[1] = ATG_TCF_b_cat_CIS: Attagene CIS-FACTORIAL HepG2 Assay for human T-Cell-Factor with beta-catenin (TCF/b-cat) (AID 2282965; active means hit-call score of the fitted dose curve at least 0.9, where 1 is the maximum; inactive means score below 0.9); conditions: HepG2 TCF/beta-catenin cis-reporter transcription, actives raise or lower the signal
In short: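 Measured: reporter mRNA in HepG2 transiently transfected with cis-promoter reporter units, 24 h after chemical addition. Fitting was bidirectional, DMSO as negative control.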

[2] = ATG_TAL_CIS: Attagene CIS-FACTORIAL HepG2 Assay for human TAL Basal Promoter (AID 2282966; active means hit-call score of the fitted dose curve at least 0.9, where 1 is the maximum; inactive means score below 0.9;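 further: background control endpoint measuring basal TAL promoter reporter mRNA not a specific factor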); conditions: HepG2 Attagene cis-factorial TAL promoter reporter; actives raise or lower the signal
In short: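 In this cell-based multiplex, HepG2 liver cells bearing cis-promoter reporter constructs are dosed for 24 hours. Total RNA is reverse-transcribed and amplified, labelled fragments are sized by capillary electrophoresis, and signal changes are fitted bidirectionally versus DMSO.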

[3] = ATG_TGFb_CIS: Attagene CIS-FACTORIAL HepG2 Assay for human Transforming Growth Factor (TGF) (AID 2282967; active means hit-call score of the fitted dose curve at least 0.9, where 1 is the maximum; inactive means score below 0.9); conditions: HepG2 Attagene CIS TGFb reporter, mRNA transcription; actives raise or lower the signal
In short: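 HepG2 cells transiently transfected with cis-promoter-driven multiple reporter units measure endogenous TF activity; reporter mRNA quantified at 24 h by RT-PCR, FAM labeling, HpaI digestion and capillary electrophoresis. Bidirectional fit vs DMSO.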

[4] = ATG_VDRE_CIS: Attagene CIS-FACTORIAL HepG2 Assay for human Vitamin D Receptor Element (VDRE) (AID 2282968; active means hit-call score of the fitted dose curve at least 0.9, where 1 is the maximum; inactive means score below 0.9); conditions: HepG2 VDRE cis-reporter transcription, actives raise or lower the signal
In short: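 In transiently transfected HepG2 liver cells, gain or loss of reporter mRNA after 24 h exposure is scored relative to DMSO, using fluorescence detection by capillary electrophoresis of RT-PCR products.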

[5] = biological target: Nuclear receptor subfamily 1 group I member 3 (Homo sapiens) (UniProt Q14994); assay: ATG_CAR_TRANS: Attagene TRANS-FACTORIAL HepG2 Assay for human Constitutive Androstane Receptor (CAR) (AID 2282969); conditions: HepG2 Attagene TRANS-FACTORIAL CAR reporter;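 further: activators raise reporter mRNA above DMSO so AC50 marks induction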
Chain of Nuclear receptor subfamily 1 group I member 3 (Homo sapiens) (Q14994 whole entry, looked up, the tested form may be a part): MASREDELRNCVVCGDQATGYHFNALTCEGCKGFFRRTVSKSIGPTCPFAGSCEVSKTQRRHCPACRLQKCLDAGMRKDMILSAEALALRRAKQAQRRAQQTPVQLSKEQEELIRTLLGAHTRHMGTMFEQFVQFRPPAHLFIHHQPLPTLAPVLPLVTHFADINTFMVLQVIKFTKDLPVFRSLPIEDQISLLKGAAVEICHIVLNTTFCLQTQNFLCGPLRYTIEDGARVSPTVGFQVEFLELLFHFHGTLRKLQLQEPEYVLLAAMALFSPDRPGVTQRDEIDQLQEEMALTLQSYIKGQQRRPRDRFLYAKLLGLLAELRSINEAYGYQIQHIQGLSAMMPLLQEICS
In short: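 Readout is reporter mRNA induction, quantified by fluorescent primer extension and capillary electrophoresis after RT-PCR. Cells were HepG2 transiently carrying chimeric NR-Gal4 constructs with GAL4-UAS reporters, treated for 24 h; activity scored upward from DMSO.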

[6] = biological target: Estrogen receptor (Homo sapiens) (UniProt P03372); assay: ATG_ERa_TRANS: Attagene TRANS-FACTORIAL HepG2 Assay for human Estrogen Receptor alpha (ERa) (AID 2282970); conditions: HepG2 Attagene TRANS ERa GAL4 reporter, mRNA
In short: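 After 24 h of compound treatment, RNA from HepG2 cells bearing transfected GAL4-UAS reporter constructs is converted to cDNA, amplified and fluorescently labelled. Capillary electrophoresis resolves the ERa-linked reporter; DMSO serves as negative control.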

[7] = biological target: Steroid hormone receptor ERR1 (Homo sapiens) (UniProt P11474); assay: ATG_ERRa_TRANS: Attagene TRANS-FACTORIAL HepG2 Assay for human Estrogen-Related Receptor alpha (ERRa) (AID 2282971); conditions: HepG2 Attagene TRANS reporter, ERRa transactivation
Chain of Steroid hormone receptor ERR1 (Homo sapiens) (P11474 whole entry, looked up, the tested form may be a part): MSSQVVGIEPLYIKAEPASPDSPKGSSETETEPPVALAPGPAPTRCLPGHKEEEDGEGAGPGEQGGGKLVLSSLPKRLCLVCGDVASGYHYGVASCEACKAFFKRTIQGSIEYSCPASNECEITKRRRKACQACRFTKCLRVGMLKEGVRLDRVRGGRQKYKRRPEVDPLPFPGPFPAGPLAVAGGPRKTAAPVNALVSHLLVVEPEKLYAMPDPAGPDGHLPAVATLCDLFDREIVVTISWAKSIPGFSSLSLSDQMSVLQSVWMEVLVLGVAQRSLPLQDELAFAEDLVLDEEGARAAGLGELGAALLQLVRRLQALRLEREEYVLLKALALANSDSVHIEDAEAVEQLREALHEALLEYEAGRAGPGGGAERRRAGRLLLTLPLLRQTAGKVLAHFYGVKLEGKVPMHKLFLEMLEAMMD
In short: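 Transfected HepG2, 24 h dosing, ERRa-Gal4 chimera driving GAL4-UAS reporter. Readout: reporter mRNA via RT-PCR plus capillary electrophoresis (fluorescence). Positive direction vs DMSO control.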

[8] = biological target: X-box-binding protein 1 (Homo sapiens) (UniProt P17861); assay: ATG_Xbp1_CIS: Attagene CIS-FACTORIAL HepG2 Assay for human X-box Binding Protein 1 (XBP1) (AID 2282972; active means hit-call score of the fitted dose curve at least 0.9, where 1 is the maximum; inactive means score below 0.9); conditions: HepG2 XBP1 cis-element reporter, Attagene multiplex; actives raise or lower the signal
Chain of X-box-binding protein 1 (Homo sapiens) (P17861 whole entry, looked up): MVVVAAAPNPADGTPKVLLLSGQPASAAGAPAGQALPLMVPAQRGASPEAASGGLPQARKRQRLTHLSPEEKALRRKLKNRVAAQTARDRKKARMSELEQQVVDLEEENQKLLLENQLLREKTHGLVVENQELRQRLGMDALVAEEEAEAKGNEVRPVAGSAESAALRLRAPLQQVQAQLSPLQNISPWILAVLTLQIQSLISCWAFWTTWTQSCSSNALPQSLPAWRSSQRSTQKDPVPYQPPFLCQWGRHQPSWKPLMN
In short: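 HepG2 cells transiently transfected with cis-regulated multiple reporter transcription units; endogenous transcription factor activity measured 24 hours after chemical dosing. Reporter mRNA quantified by RT-PCR, 6-FAM primer extension, HpaI digestion and capillary electrophoresis; bidirectional fitting versus DMSO.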

[9] = ATG_M_19_TRANS: Attagene TRANS-FACTORIAL HepG2 Assay for M19 Transcription Factor (Internal Marker) (AID 2282974); conditions: HepG2 Attagene TRANS-FACTORIAL M19 internal marker reporter
In short: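 Transfected HepG2 (GAL4-UAS MRTUs), 24 h compound, TriZol RNA, DNase-treated RT, reporter PCR, FAM label, HpaI digest, CE fluorescence; gain vs DMSO.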

[10] = ATG_GAL4_TRANS: Attagene TRANS-FACTORIAL HepG2 Assay for GAL4 (Internal Marker) (AID 2282976); conditions: HepG2 Attagene TRANS GAL4 internal marker reporter
In short: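 RT-PCR/capillary electrophoresis readout of reporter mRNA. HepG2, transient MRTU transfection (GAL4-UAS reporters), 24 h compound exposure. Background-control endpoint, positive direction vs DMSO baseline.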

[11] = biological target: Estrogen-related receptor gamma (Homo sapiens) (UniProt P62508); assay: ATG_ERRg_TRANS: Attagene TRANS-FACTORIAL HepG2 Assay for human Estrogen-Related Receptor gamma (ERRg) (AID 2282977); conditions: HepG2 Attagene TRANS reporter, ERRg transactivation;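 further: hits increase reporter signal over DMSO so potencies reflect activators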
Chain of Estrogen-related receptor gamma (Homo sapiens) (P62508 whole entry, looked up, the tested form may be a part): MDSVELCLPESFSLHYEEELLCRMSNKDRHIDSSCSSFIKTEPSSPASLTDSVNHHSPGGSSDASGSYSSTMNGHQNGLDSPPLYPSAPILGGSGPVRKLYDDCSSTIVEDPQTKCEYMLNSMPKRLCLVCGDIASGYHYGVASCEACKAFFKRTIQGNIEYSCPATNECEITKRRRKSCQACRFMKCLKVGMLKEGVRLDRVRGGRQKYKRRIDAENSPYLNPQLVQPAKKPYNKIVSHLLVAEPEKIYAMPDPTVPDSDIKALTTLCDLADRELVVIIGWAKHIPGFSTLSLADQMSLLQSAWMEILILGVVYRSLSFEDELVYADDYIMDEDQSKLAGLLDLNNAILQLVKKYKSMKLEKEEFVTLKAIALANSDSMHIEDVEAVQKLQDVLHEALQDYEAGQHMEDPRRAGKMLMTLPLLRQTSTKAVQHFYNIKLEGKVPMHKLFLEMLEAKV
In short: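 Transient HepG2 transfectants, 24 h compound exposure, GAL4-UAS reporter mRNA by RT-PCR/6-FAM labelling/capillary electrophoresis; positive direction vs DMSO.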

[12] = biological target: Glucocorticoid receptor (Homo sapiens) (UniProt P04150); assay: ATG_GR_TRANS: Attagene TRANS-FACTORIAL HepG2 Assay for human Glucocorticoid Receptor (GR) (AID 2282978); conditions: HepG2 Attagene TRANS GR reporter, mRNA transcription;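 further: activators score as hits since higher reporter transcript over DMSO is fitted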
Chain of Glucocorticoid receptor (Homo sapiens) (P04150 whole entry, looked up): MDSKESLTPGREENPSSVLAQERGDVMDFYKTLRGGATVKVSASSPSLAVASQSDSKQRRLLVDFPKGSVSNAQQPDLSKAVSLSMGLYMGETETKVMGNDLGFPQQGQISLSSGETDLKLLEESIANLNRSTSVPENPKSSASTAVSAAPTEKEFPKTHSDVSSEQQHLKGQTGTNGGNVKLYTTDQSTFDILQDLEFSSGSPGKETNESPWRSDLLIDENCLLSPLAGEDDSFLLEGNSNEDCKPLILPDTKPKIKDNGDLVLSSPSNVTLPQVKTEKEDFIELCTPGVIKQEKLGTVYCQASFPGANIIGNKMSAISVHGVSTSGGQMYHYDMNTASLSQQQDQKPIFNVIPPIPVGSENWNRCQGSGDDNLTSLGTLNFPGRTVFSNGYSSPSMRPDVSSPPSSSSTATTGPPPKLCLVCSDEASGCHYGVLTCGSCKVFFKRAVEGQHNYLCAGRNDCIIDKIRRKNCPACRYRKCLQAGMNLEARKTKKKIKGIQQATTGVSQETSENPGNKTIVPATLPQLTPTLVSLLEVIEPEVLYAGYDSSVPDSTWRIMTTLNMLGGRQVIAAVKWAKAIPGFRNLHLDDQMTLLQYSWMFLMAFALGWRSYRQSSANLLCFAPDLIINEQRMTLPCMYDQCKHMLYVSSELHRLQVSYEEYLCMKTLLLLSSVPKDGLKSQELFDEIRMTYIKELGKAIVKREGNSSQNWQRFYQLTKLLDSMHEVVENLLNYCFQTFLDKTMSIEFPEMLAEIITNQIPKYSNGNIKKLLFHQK
In short: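 After 24 h incubation with test chemical, transfected HepG2 cells were lysed for RNA; reporter cDNA was amplified, FAM-labelled, HpaI-digested and sized on a capillary analyser. Signal gain relative to DMSO was scored.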

[13] = biological target: Bile acid receptor (Homo sapiens) (UniProt Q96RI1); assay: ATG_FXR_TRANS: Attagene TRANS-FACTORIAL HepG2 Assay for Farnesoid X Receptor (FXR) (AID 2282979); conditions: HepG2 Attagene TRANS FXR-GAL4 reporter transcription;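 further: hits raise reporter mRNA above DMSO so AC50 marks FXR activation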
Chain of Bile acid receptor (Homo sapiens) (Q96RI1 whole entry, looked up, the tested form may be a part): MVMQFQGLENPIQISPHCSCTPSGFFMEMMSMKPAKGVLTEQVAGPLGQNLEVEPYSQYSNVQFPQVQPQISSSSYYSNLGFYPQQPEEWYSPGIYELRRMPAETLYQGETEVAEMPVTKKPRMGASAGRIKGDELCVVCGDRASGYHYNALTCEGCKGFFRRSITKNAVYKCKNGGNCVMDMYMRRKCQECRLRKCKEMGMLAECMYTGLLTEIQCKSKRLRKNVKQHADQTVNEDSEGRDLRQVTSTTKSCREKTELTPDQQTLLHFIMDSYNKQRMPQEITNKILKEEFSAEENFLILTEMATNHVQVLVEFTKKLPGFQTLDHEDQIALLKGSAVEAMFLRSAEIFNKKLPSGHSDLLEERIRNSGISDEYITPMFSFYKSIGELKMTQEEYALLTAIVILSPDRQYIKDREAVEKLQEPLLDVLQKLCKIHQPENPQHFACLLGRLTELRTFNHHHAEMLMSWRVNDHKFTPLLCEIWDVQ
In short: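 Read-out: fluorescent reporter transcripts quantified by capillary electrophoresis after RT-PCR of total RNA. Source cells were HepG2 transiently carrying chimeric NR-GAL4 plus GAL4-UAS reporter units, dosed 24 h. Activity fitted upward relative to DMSO baseline.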

[14] = biological target: Oxysterols receptor LXR-alpha (Homo sapiens) (UniProt Q13133); assay: ATG_LXRa_TRANS: Attagene TRANS-FACTORIAL HepG2 Assay for human Liver X Receptor alpha (LXRa) (AID 2282980); conditions: HepG2 Attagene TRANS reporter, LXRa transactivation
Chain of Oxysterols receptor LXR-alpha (Homo sapiens) (Q13133 whole entry, looked up, the tested form may be a part): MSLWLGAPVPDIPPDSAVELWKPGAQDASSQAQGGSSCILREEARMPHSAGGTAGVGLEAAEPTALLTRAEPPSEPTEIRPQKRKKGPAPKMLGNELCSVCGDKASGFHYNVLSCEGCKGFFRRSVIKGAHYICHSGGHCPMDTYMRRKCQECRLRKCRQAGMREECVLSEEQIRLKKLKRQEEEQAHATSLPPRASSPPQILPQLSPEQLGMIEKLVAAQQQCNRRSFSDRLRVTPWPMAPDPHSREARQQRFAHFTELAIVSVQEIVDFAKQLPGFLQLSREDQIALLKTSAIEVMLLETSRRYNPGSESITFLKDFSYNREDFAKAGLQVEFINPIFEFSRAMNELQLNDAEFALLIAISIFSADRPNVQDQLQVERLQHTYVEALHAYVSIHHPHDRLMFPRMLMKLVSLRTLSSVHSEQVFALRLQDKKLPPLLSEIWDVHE
In short: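 Read-out: reporter transcript levels by RT-PCR plus capillary electrophoresis, fluorescence intensity. Transiently transfected HepG2, exogenous NR-GAL4 chimera, GAL4-UAS reporters; 24 h compound exposure. Activity = increase over DMSO negative control.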

[15] = biological target: Oxysterols receptor LXR-beta (Homo sapiens) (UniProt P55055); assay: ATG_LXRb_TRANS: Attagene TRANS-FACTORIAL HepG2 Assay for human Liver X Receptor beta (LXRb) (AID 2282981); conditions: HepG2 Attagene TRANS GAL4-LXRb reporter, mRNA
Chain of Oxysterols receptor LXR-beta (Homo sapiens) (P55055 whole entry, looked up, the tested form may be a part): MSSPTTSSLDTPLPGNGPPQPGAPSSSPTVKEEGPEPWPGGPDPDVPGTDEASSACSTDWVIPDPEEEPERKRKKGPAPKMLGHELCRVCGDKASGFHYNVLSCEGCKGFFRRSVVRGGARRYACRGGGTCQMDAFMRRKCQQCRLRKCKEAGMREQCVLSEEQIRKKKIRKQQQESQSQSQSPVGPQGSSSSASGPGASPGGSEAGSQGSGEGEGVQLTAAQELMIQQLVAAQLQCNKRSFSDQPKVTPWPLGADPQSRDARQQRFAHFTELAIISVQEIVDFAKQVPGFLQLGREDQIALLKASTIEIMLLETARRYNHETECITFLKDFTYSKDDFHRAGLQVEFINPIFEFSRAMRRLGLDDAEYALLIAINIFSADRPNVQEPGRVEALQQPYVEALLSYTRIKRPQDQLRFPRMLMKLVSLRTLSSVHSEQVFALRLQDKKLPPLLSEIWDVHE
In short: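 Cells: HepG2, transiently transfected with GAL4-UAS reporter units plus LXRb-Gal4 fusion. Treatment: 24 h. Detection: reporter mRNA by RT-PCR, 6-FAM labelling, HpaI digestion, capillary electrophoresis.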

[16] = biological target: Hepatocyte nuclear factor 4-alpha (Homo sapiens) (UniProt P41235); assay: ATG_HNF4a_TRANS: Attagene TRANS-FACTORIAL HepG2 Assay for human Hepatocyte Nuclear Factor 4 alpha (HNF4a) (AID 2282982); conditions: HepG2 HNF4a transactivation reporter, mRNA readout
Chain of Hepatocyte nuclear factor 4-alpha (Homo sapiens) (P41235 whole entry, looked up): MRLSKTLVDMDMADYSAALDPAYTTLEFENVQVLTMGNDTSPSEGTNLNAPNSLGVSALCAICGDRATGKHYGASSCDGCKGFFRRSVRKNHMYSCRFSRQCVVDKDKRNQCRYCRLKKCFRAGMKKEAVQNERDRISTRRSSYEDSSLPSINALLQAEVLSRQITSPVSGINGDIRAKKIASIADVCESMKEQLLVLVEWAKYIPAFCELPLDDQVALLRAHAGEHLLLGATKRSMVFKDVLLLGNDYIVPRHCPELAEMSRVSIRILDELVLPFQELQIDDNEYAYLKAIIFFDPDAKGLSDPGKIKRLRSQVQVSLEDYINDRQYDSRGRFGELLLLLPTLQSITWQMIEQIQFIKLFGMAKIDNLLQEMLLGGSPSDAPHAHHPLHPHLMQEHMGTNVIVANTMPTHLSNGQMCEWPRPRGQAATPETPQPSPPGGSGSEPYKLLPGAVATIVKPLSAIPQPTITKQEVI
In short: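 Transfected HepG2 reporter cells are dosed for 24 h; reporter RNA is reverse-transcribed, amplified, fluorescently labelled and HpaI-digested before CE sizing. Positive-direction fit against DMSO.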

[17] = ATG_M_06_TRANS: Attagene TRANS-FACTORIAL HepG2 Assay for M06 Transcription Factor (Internal Marker) (AID 2282983); conditions: HepG2 Attagene TRANS M06 internal marker reporter
In short: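 After a 24 h chemical treatment of transfected HepG2, RNA underwent DNase I treatment, reverse transcription and reporter-specific PCR; labelled, HpaI-digested products were sized by capillary electrophoresis. Signal increase relative to DMSO defined activity.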

[18] = ATG_M_32_TRANS: Attagene TRANS-FACTORIAL HepG2 Assay for M32 Transcription Factor (Internal Marker) (AID 2282984); conditions: HepG2 Attagene TRANS M32 internal marker reporter;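 further: transcript level of a background control reporter unit measured by RT-PCR and capillary electrophoresis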
In short: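 Using transiently transfected HepG2 cells exposed to test chemicals for 24 h, reporter transcripts are converted to labelled cDNA fragments and quantified by capillary electrophoresis. DMSO defines the activity baseline.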

[19] = biological target: Nuclear receptor subfamily 4 group A member 2 (Homo sapiens) (UniProt P43354); assay: ATG_NURR1_TRANS: Attagene TRANS-FACTORIAL HepG2 Assay for human Nuclear Receptor Related Protein 1 (NURR1) (AID 2282985); conditions: HepG2 Attagene TRANS reporter, mRNA readout
Chain of Nuclear receptor subfamily 4 group A member 2 (Homo sapiens) (P43354 whole entry, looked up): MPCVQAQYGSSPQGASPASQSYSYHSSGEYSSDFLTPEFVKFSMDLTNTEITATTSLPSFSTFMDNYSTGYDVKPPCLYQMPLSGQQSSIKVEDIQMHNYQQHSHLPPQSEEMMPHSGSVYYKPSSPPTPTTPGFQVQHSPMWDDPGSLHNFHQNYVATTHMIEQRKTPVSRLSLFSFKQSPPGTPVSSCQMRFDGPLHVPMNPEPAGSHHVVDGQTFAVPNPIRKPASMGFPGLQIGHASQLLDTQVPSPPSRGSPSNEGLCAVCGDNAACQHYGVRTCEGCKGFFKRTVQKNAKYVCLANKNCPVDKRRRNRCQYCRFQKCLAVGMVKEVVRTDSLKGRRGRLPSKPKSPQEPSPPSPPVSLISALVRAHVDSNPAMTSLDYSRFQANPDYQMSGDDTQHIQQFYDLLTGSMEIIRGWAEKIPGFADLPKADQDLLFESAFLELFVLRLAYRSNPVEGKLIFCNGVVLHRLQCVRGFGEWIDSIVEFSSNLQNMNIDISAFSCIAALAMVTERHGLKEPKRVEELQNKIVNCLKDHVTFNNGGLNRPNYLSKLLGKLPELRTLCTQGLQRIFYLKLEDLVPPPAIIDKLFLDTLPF
In short: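 Cells: HepG2, transiently transfected. Exposure: 24 h. Detection: fluorescence of labelled RT-PCR products separated by capillary electrophoresis; upward fit versus DMSO.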

Measured: AC50

C=CCC1=C(C)C(OC(=O)C2C(C=C(C)C)C2(C)C)CC1=O (centres undefined)
active: [1] 48.8 µM [middle of 5 runs] | [2] 105 µM | [3] 178 µM | [6] 26.8 µM | [8] 53.5 µM [middle of 5 runs] | [13] 35.7 µM and 35 µM and 27.2 µM | [16] 179 µM
inactive: [1] | [2] | [3] | [4] | [5] | [6] | [7] | [8] | [9] | [10] | [11] | [12] | [13] | [14] | [15] | [16] | [17] | [18]

CCCCOC(=O)c1ccccc1C(=O)OCCCC
active: [3] 65.8 µM
inactive: [1] | [2] | [3] | [4] | [5] | [6] | [7] | [8] | [9] | [10] | [11] | [12] | [14] | [15] | [16] | [17] | [18] | [19]

C=CCC1=C(C)[C@@H](OC(=O)[C@@H]2[C@@H](C=C(C)C)C2(C)C)CC1=O
active: [4] 6.05 µM
inactive: [1] | [2] | [3] | [5] | [6] | [7] | [8] | [11] | [12] | [15] | [16] | [17]

CCCCC(CC)COC(=O)c1ccccc1C(=O)OCC(CC)CCCC (centres undefined)
inactive: [1] | [2] | [3] | [4] | [5] | [6] | [8] | [9] | [12] | [13] | [15] | [16] | [17] | [18] | [19]

OC(c1ccc(Cl)cc1)(c1cncnc1)c1ccccc1Cl (centres undefined)
active: [4] 50 µM | [6] 3.2 µM
inactive: [1] | [2] | [3] | [4] | [5] | [6] | [7] | [8] | [9] | [10] | [11] | [12] | [14] | [15] | [16] | [17] | [18] | [19]

COC(=O)N(OC)c1ccccc1COc1ccn(-c2ccc(Cl)cc2)n1
inactive: [1] | [2] | [3] | [5] | [6] | [7] | [8] | [10] | [11] | [12] | [13] | [14] | [15] | [16] | [17] | [18]
active: [4] 1.35 µM
